Test results: PubChem BioAssay (EPA / NIEHS)
Inconclusive results are not listed. Active and inactive are the calls of the source. The calls were made as follows: active = hit-call score of the fitted dose curve at least 0.9, where 1 is the maximum; inconclusive = response in the unintended direction; inactive = score below 0.9.

These molecules were tested on HMG-CoA synthase (HMGCS2), HMGCS2 (gene 3158) (assay: CLD_HMGCS2_48hr: CellzDirect (CLD) Gene Expression Assay for HMG-CoA synthase (HMGCS2) at 48 hours (AID 2283711)).
Description: CLD_48hr is a cell-based, multiplexed-readout assay that uses hepatocyte, a human liver primary cell, with measurements taken at 48 hours after chemical dosing in a 96-well plate.CLD_HMGCS2_48hr is one of 16 assay component(s) measured or calculated from the CLD_48hr assay. It is designed to make measurements of mRNA induction, a form of inducible reporter, as detected with chemiluminescence signals by Quantitative Nuclease Protection Assay (qNPA) technology.Data from the assay component CLD_HMGCS2_48hr was analyzed at the endpoint, CLD_HMGCS2_48hr, in the positive analysis fitting direction relative to DMSO as the negative control and baseline of activity. Using a type of inducible reporter, gain-of-signal activity can be used to understand changes in the reporter gene as they relate to the gene HMGCS2. Furthermore, this assay endpoint can be referred to as a primary readout. To generalize the intended target to other relatable targets, this assay endpoint is annotated to the lyase intended target family, where subfamily is HMG-CoA synthase.
Human hepatocyte cultures were treated daily for two consecutive days with fresh dosing solutions containing appropriate concentrations of the 320 ToxCast chemicals (chemical identities were blinded to CellzDirect and other ToxCast collaborators), vehicle control (0.2% DMSO), and positive control inducers as summarized in Table 1. Due to the large number of treatment groups and chemicals examined, the ToxCast chemicals were divided into two groups (spanning two independent cultures of hepatocytes from separate donor preparations (Hu778: ToxCast plates 1 and 2; Hu776: ToxCast plates 3 and 4). Each preparation of human hepatocyte cultures was treated with respective vehicle control, medium only control, set of six positive controls/reference chemicals for the five hepatic receptor pathways, and a subset of eight of the ToxCast chemicals (indoxacarb, pyrithiobac-sodium, norflurazon, cyhalofop-butyl, methomyl, thiram, acetochlor, and propiconazole). These replicate data, coupled with internal replicates designed within the blinded ToxCast chemical library, provided additional data to evaluate interindividual differences between hepatocyte preparations and their potential impact on chemical profiles.Cell morphology and integrity were evaluated using phase-contrast microscopy as an indicator of hepatocyte cell health (Tyson & Green, 1987). Cultures for each treatment group (i.e., media, vehicle [0.2% DMSO], positive control inducers [multiple concentrations], and the ToxCast chemicals [multiple concentrations]) were observed and cell morphology was assessed relative to vehicle control cultures at each harvest time point (0, 6, 24, or 48 h). […] Images were evaluated at the conclusion of the study to assess changes in cell integrity and account for the effects of chemical exposure on uncharacteristic changes in concentration-dependent gene expression profiles. The results from these determinations of apparent cytotoxicity were annotated (yes/no) alongside the corresponding qNPA data for reference.At the conclusion of each treatment period, hepatocyte cultures (96-well) were washed with 1 volume of HBSS, lysed by addition of 25 ul ArrayPlate lysis buffer (HTG, Tucson, AZ), and 70 ul/well of Denaturation Oil, denatured by incubation at 95C for 10 min, and frozen at approximately -70C until analysis by nuclease protection assay (qNPA) (Roberts et al., 2007). For qNPA analysis, cell lysates were thawed at 50C for approximately 30 min, qNPA probes were added, and samples were incubated at 95C for 10 min to begin the detection process by denaturing the target RNA, dissociating the duplexes and secondary structure hybridization. At the conclusion of the hybridization period, S1 nuclease reagent was added to each sample to digest all nonprotected nucleotides at 50C for 60-90 min. […]

| Structure (SMILES) | outcome | AC50 |
| --- | --- | --- |
| CNC(=O)/C=C(\C)OP(=O)(OC)OC | inactive | – |
| O=C(O)COc1ccc(Cl)cc1Cl | inactive | – |
| Clc1ccccc1-c1nnc(-c2ccccc2Cl)nn1 | inactive | – |
| O=C(O)CCCOc1ccc(Cl)cc1Cl | inactive | – |
| CC1(c2ccc(Oc3ccccc3)cc2)OC(=O)N(Nc2ccccc2)C1=O (centres undefined) | inactive | – |
| O=S(=O)(O)C(F)(F)C(F)(F)C(F)(F)C(F)(F)C(F)(F)C(F)(F)C(F)(F)C(F)(F)F | inactive | – |
| CC(C)(C)C(O)C(Oc1ccc(Cl)cc1)n1cncn1 (centres undefined) | inactive | – |
| CC1(C)C(C=C(Cl)Cl)C1C(=O)OC(C#N)c1ccc(F)c(Oc2ccccc2)c1 (centres undefined) | inactive | – |
| CNC(=O)CSP(=S)(OC)OC | inactive | – |
| O=C(NC(=O)c1c(F)cccc1F)Nc1ccc(OC(F)(F)C(F)OC(F)(F)F)c(Cl)c1 (centres undefined) | inactive | – |
| Oc1ccc(Cl)cc1Cc1ccccc1 | inactive | – |
| Cc1cc(C)nc(NC(=O)NS(=O)(=O)c2ccccc2C(=O)OC2COC2)n1 | inactive | – |
| O=C(O)C(F)(F)C(F)(F)C(F)(F)C(F)(F)C(F)(F)C(F)(F)C(F)(F)F | – | 35.5 µM (active) |
| Oc1cc(Cl)ccc1Oc1ccc(Cl)cc1Cl | – | 0.0058 µM (active) |
